# Data from PubChem BioAssay (NCATS).
# Inconclusive results are not listed. Entries that show only a call come without a potency. Unmarked numbers belong to inactive results. Activity calls are given as the source filed them. Calls come from the whole dose curve; as a rule, active = well fitted curve in the direction sought with a large enough effect; inconclusive = small, poorly fitted or top-dose-only effect, or another doubt; inactive = no such curve, though single readings can be large; an effect the other way counts as inactive or inconclusive.
# Assays:
# [1] = qHTS assay for cell viability of HEK293 cells (AID 743288); settings: ATP luminescence (CellTiter-Glo), 18 h; max response: stronger effect = lower value; note: nearly all actives have a fitted effect of over 50% in size
# In short: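 Luminescent ATP quantitation served as the viability read-out. Cells (parental HEK293, 2,000/well) received compounds after at least 5 h at 37 C and were exposed for 18 h before a 30 min room-temperature reagent step.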
# 3D7 = test: qHTS profiling for inhibitors of Plasmodium falciparum proliferation (AID 504749); note: nearly all actives have a fitted effect of over 60% in size; note: potency is the fitted concentration of half-maximal effect; settings: P. falciparum in erythrocytes, SYBR Green DNA, 72 h; series mostly up to 28.7 µM
# In short: (§1)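 Readout was DNA-dye fluorescence from lysed cultures, ex 485/em 535 nm. Parasitized red cells had grown 72 h with compound; data scaled between 0.29 uM artemisinin and DMSO wells and corrected using vehicle-only plates.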
# C2A = test: as above; settings: P. falciparum in erythrocytes, SYBR Green DNA, 72 h; series mostly up to 28.7 µM
# In short: as §1
# CP191 = test: as above; settings: P. falciparum in erythrocytes, SYBR Green DNA, 72 h; series mostly up to 28.7 µM
# In short: as §1
# CP201 = test: as above; settings: P. falciparum in erythrocytes, SYBR Green DNA, 72 h; series mostly up to 28.7 µM
# In short: as §1
# CP215 = test: as above; settings: P. falciparum in erythrocytes, SYBR Green DNA, 72 h; series mostly up to 28.7 µM
# In short: as §1
# CP238 = test: as above; settings: P. falciparum in erythrocytes, SYBR Green DNA, 72 h; series mostly up to 28.7 µM
# In short: as §1
# CP262 = test: as above; settings: P. falciparum in erythrocytes, SYBR Green DNA, 72 h; series mostly up to 28.7 µM
# In short: as §1
# CP265 = test: as above; settings: P. falciparum in erythrocytes, SYBR Green DNA, 72 h; series mostly up to 12.8 µM
# In short: as §1
# CP266 = test: as above; settings: P. falciparum in erythrocytes, SYBR Green DNA, 72 h; series mostly up to 12.8 µM
# In short: as §1
# CP286 = test: as above; settings: P. falciparum in erythrocytes, SYBR Green DNA, 72 h; series mostly up to 28.7 µM
# In short: as §1
# CP305 = test: as above; settings: P. falciparum in erythrocytes, SYBR Green DNA, 72 h; series mostly up to 28.7 µM
# In short: as §1
# CP325 = test: as above; settings: P. falciparum in erythrocytes, SYBR Green DNA, 72 h; series mostly up to 28.7 µM
# In short: as §1
# CP329 = test: as above; settings: P. falciparum in erythrocytes, SYBR Green DNA, 72 h; series mostly up to 28.7 µM
# In short: as §1
# DIV14 = test: as above; settings: P. falciparum in erythrocytes, SYBR Green DNA, 72 h; series mostly up to 28.7 µM
# In short: as §1
# DIV30 = test: as above; settings: P. falciparum in erythrocytes, SYBR Green DNA, 72 h; series mostly up to 28.7 µM
# In short: as §1
# HB3 = test: as above; settings: P. falciparum in erythrocytes, SYBR Green DNA, 72 h; series mostly up to 28.7 µM
# In short: as §1
# P93_24 = test: as above; settings: P. falciparum in erythrocytes, SYBR Green DNA, 72 h; series mostly up to 28.7 µM
# In short: as §1
# PAD = test: as above; settings: P. falciparum in erythrocytes, SYBR Green DNA, 72 h; series mostly up to 28.7 µM
# In short: as §1
# PC26 = test: as above; settings: P. falciparum in erythrocytes, SYBR Green DNA, 72 h; series mostly up to 28.7 µM
# In short: as §1
smiles,measurement,setting,value
COc1nc(NC(C)C)nc(NC(C)C)n1,max response,[1],-7.69%
CC(C)N1C(=O)c2ccccc2NS1(=O)=O,max response,[1],-4.24%
CNc1ccc(C(=O)CC(O)CCC(C)C2OC(=O)CC(O)CC(=O)CC(O)CC(O)CC(O)CC(O)CC3(O)CC(O)C(C(=O)OC)C(CC(O[C@@H]4OC(C)C(O)C(N)C4O)/C=C/C=C/C=C/C=C/C=C/C=C/C=C/C2C)O3)cc1 (some centres undefined),Potency,3D7,inactive
same,Potency,C2A,inactive
same,Potency,CP191,inactive
same,Potency,CP201,inactive
same,Potency,CP215,inactive
same,Potency,CP238,inactive
same,Potency,CP262,inactive
same,Potency,CP265,inactive
same,Potency,CP266,inactive
same,Potency,CP286,inactive
same,Potency,CP305,inactive
same,Potency,CP325,inactive
same,Potency,CP329,inactive
same,Potency,DIV14,inactive
same,Potency,DIV30,inactive
same,Potency,HB3,inactive
same,Potency,P93_24,inactive
same,Potency,PAD,inactive
same,Potency,PC26,inactive
CNC(=O)Oc1cccc2c1OC(C)(C)O2,max response,[1],-19.8%
CC(C)Nc1nc(Cl)nc(NC(C)C)n1,max response,[1],-5.95%
C=CC1CN2CCC1CC2C(OC(=O)OCC)c1ccnc2ccc(OC)cc12 (centres undefined),Potency,3D7,2.51 µM (active)
same,Potency,CP191,5.01 µM (active)
same,Potency,CP215,12 µM (active)
same,Potency,CP238,8.91 µM (active)
same,Potency,CP262,6.01 µM (active)
same,Potency,CP265,5.01 µM (active)
same,Potency,CP286,5.01 µM (active)
same,Potency,CP305,9.53 µM (active)
same,Potency,CP325,13.5 µM (active)
same,Potency,DIV14,6.01 µM (active)
same,Potency,DIV30,9.53 µM (active)
same,Potency,HB3,6.31 µM (active)
same,Potency,P93_24,7.94 µM (active)
same,Potency,PAD,6.31 µM (active)
same,Potency,PC26,6.01 µM (active)
O=C(O)COc1cc(Cl)c(Cl)cc1Cl,max response,[1],-0.339%
O=C1C=C2C=CC3C[C@@]2(O1)C1CCCCN31 (some centres undefined),Potency,3D7,12.6 µM (active)
same,Potency,C2A,12.6 µM (active)
same,Potency,CP191,10 µM (active)
same,Potency,CP215,10.7 µM (active)
same,Potency,CP238,11.2 µM (active)
same,Potency,CP262,13.5 µM (active)
same,Potency,CP266,10.7 µM (active)
same,Potency,CP286,11.2 µM (active)
same,Potency,DIV14,inactive
same,Potency,DIV30,13.5 µM (active)
same,Potency,HB3,11.2 µM (active)
same,Potency,P93_24,12.6 µM (active)
same,Potency,PAD,12.6 µM (active)
CCc1cccc(C)c1N(C(=O)CCl)C(C)COC (centres undefined),max response,[1],-14.8%
CC(C)OC(=O)Nc1cccc(Cl)c1,max response,[1],-6.02%
N#Cc1c(Cl)cccc1Cl,max response,[1],0.0704%
COc1cc2c(cc1OC)[C@@]13CCN4CC5=CCOC6CC(=O)N2C1[C@H]6[C@@H]5C[C@@H]43 (some centres undefined),Potency,3D7,inactive
same,Potency,C2A,inactive
same,Potency,CP191,inactive
same,Potency,CP201,inactive
same,Potency,CP215,inactive
same,Potency,CP238,inactive
same,Potency,CP262,inactive
same,Potency,CP265,inactive
same,Potency,CP266,inactive
same,Potency,CP286,inactive
same,Potency,CP305,inactive
same,Potency,CP325,inactive
same,Potency,CP329,inactive
same,Potency,DIV14,inactive
same,Potency,DIV30,inactive
same,Potency,HB3,inactive
same,Potency,P93_24,inactive
same,Potency,PAD,inactive
same,Potency,PC26,inactive
